Measurements taken from paper PMC7862700, “An all-to-all approach to the identification of sequence-specific readers for epigenetic DNA modifications on cytosine”.

Legend:
Assay in all cases: DAPPL (digital affinity profiling via proximity ligation, sequencing); 10 mM Tris-HCl pH 7.5, 50 mM NaCl, 1 mM DTT, 4% glycerol, room temperature, 30 min; GST-TFs on glutathione beads, 16-mer random dsDNA library, 0.1% formaldehyde crosslink after washing; high values mean tight binding
Conditions in all cases: protein: recombinant; tags: N-terminal GST; dsDNA, one strand shown
[1] = biological target: T1, ELK1 (Homo sapiens, UniProt P19419 1-428)
T1 sequence: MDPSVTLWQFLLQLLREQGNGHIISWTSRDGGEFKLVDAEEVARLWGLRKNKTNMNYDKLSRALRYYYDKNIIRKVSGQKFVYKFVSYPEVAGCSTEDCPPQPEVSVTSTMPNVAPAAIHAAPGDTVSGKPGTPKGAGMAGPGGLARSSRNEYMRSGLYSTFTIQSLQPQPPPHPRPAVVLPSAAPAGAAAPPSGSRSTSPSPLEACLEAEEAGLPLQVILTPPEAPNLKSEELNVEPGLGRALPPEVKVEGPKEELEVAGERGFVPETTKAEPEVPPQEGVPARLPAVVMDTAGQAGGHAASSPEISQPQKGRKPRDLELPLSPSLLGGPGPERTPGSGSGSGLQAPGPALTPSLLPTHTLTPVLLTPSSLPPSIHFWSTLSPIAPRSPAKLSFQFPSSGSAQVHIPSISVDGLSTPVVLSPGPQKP
Summary of the method: (§1)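 Yeast served to express human transcription factors as GST fusions, which were then captured on glutathione beads and labelled with DNA barcodes. Pooled with a tag-only sample, they were incubated with 200 nmole of a 16-mer random double-stranded DNA library for 30 min at room temperature in Tris/NaCl/DTT/glycerol buffer, washed, crosslinked with 0.1% formaldehyde, ligated by proximity, amplified by PCR and sequenced. Dividing each hexamer's read frequency for a factor by its frequency for the tag-only sample gives the binding signal.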

[2] = biological target: T2, GABPA (Homo sapiens, UniProt Q06546 1-454)
T2 sequence: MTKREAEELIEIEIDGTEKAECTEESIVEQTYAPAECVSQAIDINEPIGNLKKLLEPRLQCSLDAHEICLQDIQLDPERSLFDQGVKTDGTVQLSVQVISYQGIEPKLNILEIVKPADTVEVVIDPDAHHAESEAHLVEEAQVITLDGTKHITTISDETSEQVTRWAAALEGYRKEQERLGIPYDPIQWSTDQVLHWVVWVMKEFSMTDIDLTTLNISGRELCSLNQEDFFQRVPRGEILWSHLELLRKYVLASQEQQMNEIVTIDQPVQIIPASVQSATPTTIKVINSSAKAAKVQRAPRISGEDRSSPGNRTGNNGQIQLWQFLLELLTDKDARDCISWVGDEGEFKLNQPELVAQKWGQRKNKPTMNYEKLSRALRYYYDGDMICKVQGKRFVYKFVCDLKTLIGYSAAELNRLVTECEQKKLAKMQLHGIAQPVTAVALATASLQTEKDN
Summary of the method: as §1

[3] = biological target: T3, ERG (Homo sapiens, UniProt P11308 1-479)
T3 sequence: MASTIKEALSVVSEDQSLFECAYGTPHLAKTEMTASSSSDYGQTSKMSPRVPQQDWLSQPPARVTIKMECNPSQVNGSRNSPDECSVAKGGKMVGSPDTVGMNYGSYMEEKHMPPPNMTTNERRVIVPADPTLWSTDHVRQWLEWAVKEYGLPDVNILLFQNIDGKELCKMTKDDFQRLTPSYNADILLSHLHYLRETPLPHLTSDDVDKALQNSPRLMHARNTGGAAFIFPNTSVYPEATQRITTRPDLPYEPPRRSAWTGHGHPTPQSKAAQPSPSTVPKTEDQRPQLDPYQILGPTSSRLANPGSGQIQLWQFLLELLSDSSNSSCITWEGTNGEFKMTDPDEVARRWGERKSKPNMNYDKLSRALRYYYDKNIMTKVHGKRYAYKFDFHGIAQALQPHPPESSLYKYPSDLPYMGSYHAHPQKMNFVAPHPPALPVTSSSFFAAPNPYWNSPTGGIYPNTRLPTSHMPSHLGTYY
Summary of the method: as §1

[4] = biological target: ELF1 (Homo sapiens, UniProt P32519 1-619)
Summary of the method: as §1

[5] = biological target: T4, EHF (Homo sapiens, UniProt Q9NZC4 1-300)
T4 sequence: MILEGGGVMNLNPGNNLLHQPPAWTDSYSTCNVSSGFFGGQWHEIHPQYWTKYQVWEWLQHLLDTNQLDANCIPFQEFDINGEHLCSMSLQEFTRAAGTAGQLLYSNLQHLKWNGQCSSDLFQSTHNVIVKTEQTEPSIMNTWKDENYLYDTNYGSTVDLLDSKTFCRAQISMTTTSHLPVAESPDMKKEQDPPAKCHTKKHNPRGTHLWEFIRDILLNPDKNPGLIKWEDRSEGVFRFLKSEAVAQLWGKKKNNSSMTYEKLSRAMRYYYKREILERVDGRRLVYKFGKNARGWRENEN
Summary of the method: as §1

[6] = biological target: SPIB (Homo sapiens, UniProt Q01892 1-262)
Summary of the method: as §1

[7] = biological target: T5, ELK3 (Homo sapiens, UniProt P41970 1-407)
T5 sequence: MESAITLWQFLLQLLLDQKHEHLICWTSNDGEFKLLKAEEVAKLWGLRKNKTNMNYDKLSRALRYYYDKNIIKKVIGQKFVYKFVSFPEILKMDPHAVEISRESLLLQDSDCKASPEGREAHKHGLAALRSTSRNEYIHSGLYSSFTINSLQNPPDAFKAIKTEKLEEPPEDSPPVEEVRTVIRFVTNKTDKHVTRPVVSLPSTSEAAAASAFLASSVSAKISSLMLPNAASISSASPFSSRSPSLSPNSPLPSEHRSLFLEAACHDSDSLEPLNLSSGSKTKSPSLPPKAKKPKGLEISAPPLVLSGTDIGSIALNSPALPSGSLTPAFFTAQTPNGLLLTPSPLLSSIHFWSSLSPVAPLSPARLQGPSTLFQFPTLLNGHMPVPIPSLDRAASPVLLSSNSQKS
Summary of the method: as §1

[8] = biological target: T6, SPIC (Homo sapiens, UniProt Q8N5J4 1-248)
T6 sequence: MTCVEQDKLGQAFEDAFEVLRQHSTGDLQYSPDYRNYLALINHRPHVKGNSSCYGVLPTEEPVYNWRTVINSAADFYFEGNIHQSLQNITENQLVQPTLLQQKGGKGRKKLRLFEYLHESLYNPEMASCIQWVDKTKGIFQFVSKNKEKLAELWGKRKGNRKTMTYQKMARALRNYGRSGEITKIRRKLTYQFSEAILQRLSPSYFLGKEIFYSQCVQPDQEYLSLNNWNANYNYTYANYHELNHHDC
Summary of the method: as §1

[9] = biological target: T7, ETV2 (Homo sapiens, UniProt O00321 1-342)
T7 sequence: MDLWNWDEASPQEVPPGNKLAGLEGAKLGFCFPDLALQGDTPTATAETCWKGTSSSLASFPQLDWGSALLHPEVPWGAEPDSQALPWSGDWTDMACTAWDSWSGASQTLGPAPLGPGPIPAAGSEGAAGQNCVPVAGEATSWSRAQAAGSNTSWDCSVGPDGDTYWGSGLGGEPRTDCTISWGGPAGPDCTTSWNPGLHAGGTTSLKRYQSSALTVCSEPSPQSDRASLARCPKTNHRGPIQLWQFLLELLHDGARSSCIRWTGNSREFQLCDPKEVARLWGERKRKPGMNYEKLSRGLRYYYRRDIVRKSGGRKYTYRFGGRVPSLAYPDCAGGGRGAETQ
Summary of the method: as §1

[10] = biological target: T8, ELF3 (Homo sapiens, UniProt P78545 1-371)
T8 sequence: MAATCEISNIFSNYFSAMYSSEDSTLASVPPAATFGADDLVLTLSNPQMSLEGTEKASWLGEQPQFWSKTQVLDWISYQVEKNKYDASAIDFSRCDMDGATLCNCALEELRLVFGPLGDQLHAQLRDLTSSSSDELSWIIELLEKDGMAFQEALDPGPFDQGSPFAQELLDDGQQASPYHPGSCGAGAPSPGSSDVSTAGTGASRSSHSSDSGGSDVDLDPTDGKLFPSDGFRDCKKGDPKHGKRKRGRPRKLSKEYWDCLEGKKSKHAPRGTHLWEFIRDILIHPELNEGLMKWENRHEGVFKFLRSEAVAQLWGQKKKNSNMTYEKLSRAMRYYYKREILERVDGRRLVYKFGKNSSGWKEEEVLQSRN
Summary of the method: as §1

[11] = biological target: ETV1 (Homo sapiens, UniProt P50549 1-477)
Summary of the method: as §1

[12] = biological target: T9, ERF (Homo sapiens, UniProt P50548 1-548)
T9 sequence: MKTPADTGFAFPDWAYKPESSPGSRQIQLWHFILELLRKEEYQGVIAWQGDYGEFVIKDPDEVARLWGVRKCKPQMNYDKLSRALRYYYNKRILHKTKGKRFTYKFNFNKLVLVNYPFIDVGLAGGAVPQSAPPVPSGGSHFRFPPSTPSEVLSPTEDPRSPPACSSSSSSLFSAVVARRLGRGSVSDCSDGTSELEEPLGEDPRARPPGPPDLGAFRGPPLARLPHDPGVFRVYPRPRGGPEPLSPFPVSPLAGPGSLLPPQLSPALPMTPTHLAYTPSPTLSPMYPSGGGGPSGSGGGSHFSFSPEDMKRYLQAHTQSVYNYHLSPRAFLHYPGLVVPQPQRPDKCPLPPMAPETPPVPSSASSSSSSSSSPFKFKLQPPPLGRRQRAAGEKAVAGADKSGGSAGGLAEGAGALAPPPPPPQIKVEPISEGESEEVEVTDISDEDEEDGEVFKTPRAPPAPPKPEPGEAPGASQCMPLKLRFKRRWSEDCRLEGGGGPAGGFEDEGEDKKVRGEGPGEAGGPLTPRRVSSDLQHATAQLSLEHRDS
Summary of the method: as §1

[13] = biological target: T10, ETV3L (Homo sapiens, UniProt Q6ZN32 1-361)
T10 sequence: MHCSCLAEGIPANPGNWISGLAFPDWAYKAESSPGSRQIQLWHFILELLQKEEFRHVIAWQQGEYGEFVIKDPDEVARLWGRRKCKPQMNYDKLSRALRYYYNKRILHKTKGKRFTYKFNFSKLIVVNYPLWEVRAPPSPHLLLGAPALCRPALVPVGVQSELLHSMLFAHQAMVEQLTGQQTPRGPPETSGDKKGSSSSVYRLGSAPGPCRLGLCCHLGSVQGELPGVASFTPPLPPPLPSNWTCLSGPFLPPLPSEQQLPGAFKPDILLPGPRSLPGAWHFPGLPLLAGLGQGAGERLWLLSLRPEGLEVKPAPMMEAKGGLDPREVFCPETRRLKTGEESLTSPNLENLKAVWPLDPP
Summary of the method: as §1

[14] = biological target: T11, ETS2 (Homo sapiens, UniProt P15036 1-469)
T11 sequence: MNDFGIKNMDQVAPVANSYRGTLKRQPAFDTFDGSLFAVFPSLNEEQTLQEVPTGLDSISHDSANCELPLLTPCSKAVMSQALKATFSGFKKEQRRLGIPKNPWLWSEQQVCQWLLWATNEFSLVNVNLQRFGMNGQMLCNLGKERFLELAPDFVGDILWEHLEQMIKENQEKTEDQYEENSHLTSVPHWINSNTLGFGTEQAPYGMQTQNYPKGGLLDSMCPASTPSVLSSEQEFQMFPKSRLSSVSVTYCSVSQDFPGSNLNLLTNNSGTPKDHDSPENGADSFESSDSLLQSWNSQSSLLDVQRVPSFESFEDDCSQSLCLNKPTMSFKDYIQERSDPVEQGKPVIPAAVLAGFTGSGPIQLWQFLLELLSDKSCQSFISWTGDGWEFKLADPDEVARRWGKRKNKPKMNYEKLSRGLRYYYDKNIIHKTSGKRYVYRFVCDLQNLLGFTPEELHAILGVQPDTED
Summary of the method: as §1

[15] = biological target: T12, ETV3 (Homo sapiens, UniProt P41162-2 1-143)
T12 sequence: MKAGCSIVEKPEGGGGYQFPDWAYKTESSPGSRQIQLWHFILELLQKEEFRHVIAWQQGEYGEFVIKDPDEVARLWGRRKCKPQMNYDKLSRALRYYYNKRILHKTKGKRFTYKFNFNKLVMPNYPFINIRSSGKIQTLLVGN
Summary of the method: as §1

[16] = biological target: ETV6 (Homo sapiens, UniProt P41212 1-452)
Summary of the method: as §1

Sequence of SPIB (Q01892 whole entry): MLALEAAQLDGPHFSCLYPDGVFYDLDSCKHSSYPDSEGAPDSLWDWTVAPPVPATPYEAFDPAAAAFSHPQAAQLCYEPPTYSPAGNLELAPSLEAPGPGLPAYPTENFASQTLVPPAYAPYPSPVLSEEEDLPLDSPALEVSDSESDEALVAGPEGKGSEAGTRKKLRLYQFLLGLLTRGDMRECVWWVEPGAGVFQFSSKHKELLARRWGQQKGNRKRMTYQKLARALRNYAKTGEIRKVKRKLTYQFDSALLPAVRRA
Sequence of ETV1 (P50549 whole entry): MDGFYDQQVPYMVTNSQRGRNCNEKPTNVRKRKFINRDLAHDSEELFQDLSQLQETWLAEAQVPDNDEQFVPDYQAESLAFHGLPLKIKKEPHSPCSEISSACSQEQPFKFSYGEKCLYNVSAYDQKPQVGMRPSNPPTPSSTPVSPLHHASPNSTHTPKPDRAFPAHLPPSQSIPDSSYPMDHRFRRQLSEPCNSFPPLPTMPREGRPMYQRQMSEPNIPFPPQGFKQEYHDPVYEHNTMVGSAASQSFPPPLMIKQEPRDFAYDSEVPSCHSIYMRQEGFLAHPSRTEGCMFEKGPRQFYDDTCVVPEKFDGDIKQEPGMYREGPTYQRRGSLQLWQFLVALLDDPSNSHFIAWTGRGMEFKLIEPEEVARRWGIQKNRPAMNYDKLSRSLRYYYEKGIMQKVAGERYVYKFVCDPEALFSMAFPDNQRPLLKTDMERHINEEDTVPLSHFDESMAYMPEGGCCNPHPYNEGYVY
Sequence of ELF1 (P32519 whole entry): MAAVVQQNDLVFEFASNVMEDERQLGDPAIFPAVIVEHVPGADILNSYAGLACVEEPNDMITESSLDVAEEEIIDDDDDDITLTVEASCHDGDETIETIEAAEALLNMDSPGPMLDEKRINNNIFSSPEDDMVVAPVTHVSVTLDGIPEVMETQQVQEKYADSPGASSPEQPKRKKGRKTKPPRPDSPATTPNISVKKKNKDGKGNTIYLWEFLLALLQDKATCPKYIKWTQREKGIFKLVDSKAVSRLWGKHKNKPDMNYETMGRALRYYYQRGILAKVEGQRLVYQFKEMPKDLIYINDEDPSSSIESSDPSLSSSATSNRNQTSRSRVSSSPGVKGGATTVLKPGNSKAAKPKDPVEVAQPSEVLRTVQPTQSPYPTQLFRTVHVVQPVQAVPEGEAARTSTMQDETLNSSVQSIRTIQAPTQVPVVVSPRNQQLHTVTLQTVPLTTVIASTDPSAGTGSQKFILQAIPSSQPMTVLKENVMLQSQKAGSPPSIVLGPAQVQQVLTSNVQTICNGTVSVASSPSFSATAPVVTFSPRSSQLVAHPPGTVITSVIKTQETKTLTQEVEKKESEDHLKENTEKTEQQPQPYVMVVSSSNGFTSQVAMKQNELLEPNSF
Sequence of ETV6 (P41212 whole entry): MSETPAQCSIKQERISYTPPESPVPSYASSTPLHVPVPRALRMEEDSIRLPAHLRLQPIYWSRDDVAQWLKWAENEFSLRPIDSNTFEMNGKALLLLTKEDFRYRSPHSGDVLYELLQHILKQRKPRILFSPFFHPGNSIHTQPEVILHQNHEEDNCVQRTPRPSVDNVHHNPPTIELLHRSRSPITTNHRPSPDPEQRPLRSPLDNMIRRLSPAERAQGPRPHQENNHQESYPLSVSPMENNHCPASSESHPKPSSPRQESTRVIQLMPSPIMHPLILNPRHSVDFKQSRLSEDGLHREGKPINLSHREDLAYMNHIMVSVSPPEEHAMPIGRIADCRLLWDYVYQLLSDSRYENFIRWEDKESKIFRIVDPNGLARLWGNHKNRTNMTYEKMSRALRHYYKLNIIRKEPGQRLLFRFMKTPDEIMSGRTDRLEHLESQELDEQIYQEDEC

Sequence: AACGCA
- binding signal [1]: 1.03 fold enrichment (6-mer frequency, TF over GST control)
- binding signal [2]: 1.06 fold enrichment (6-mer frequency, TF over GST control)
- binding signal [3]: 1.13 fold enrichment (6-mer frequency, TF over GST control)
- binding signal [4]: 1.06 fold enrichment (6-mer frequency, TF over GST control)
- binding signal [5]: 1.04 fold enrichment (6-mer frequency, TF over GST control)
- binding signal [6]: 1.04 fold enrichment (6-mer frequency, TF over GST control)
- binding signal [7]: 1.06 fold enrichment (6-mer frequency, TF over GST control)
- binding signal [8]: 1.02 fold enrichment (6-mer frequency, TF over GST control)
- binding signal [9]: 1.1 fold enrichment (6-mer frequency, TF over GST control)
- binding signal [10]: 1.03 fold enrichment (6-mer frequency, TF over GST control)
- binding signal [11]: 1.09 fold enrichment (6-mer frequency, TF over GST control)
- binding signal [12]: 1.16 fold enrichment (6-mer frequency, TF over GST control)
- binding signal [13]: 1.03 fold enrichment (6-mer frequency, TF over GST control)
- binding signal [14]: 1.1 fold enrichment (6-mer frequency, TF over GST control)
- binding signal [15]: 1.03 fold enrichment (6-mer frequency, TF over GST control)
- binding signal [16]: 1.06 fold enrichment (6-mer frequency, TF over GST control)
